Data as given in the supplement of paper PMC7595190.
Unmarked numbers belong to inactive results.

Test system: MV4-11
Assay: CellTox Green cytotoxicity fluorescence relative to DMSO vehicle (fold of vehicle RFU); higher = more cell death (loss of membrane integrity), active = 2 or more
Experimental: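 Paediatric AML cell lines (MV4-11, CMK, Kasumi-1; 4x10^4 cells/well, 96-well) treated with single compounds from the Selleckchem apoptosis library at 0.01, 0.1 and 1 µM. Cytotoxicity was read with CellTox Green (RFU, Ex 485/Em 520) at 24, 48 and 72 h and normalised to the 0.1% DMSO vehicle. Normalised RFU >= 2 was taken as a successful, cell-killing treatment.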

Row | Compound | CellTox Green cytotoxicity fluorescence (0.01 µM, 24 h) | CellTox Green cytotoxicity fluorescence (0.01 µM, 48 h) | CellTox Green cytotoxicity fluorescence (0.01 µM, 72 h) | CellTox Green cytotoxicity fluorescence (0.1 µM, 24 h) | CellTox Green cytotoxicity fluorescence (0.1 µM, 48 h) | CellTox Green cytotoxicity fluorescence (0.1 µM, 72 h) | CellTox Green cytotoxicity fluorescence (1 µM, 24 h) | CellTox Green cytotoxicity fluorescence (1 µM, 48 h) | CellTox Green cytotoxicity fluorescence (1 µM, 72 h)
1 | N#CC(=Cc1ccc(-c2cc(Cl)ccc2Cl)o1)C(=O)Nc1cccc2ncccc12 | 1.01 | 0.987 | 0.982 | 0.998 | 0.992 | 1.01 | 0.969 | 0.985 | 0.984
2 | Fc1ccc(CNc2ncnc3ccc(F)cc23)cc1 [Spautin-1] | 0.982 | 0.965 | 0.962 | 0.962 | 0.942 | 0.936 | 1.03 | 1.02 | 1.02
3 | Nc1cccc2c1C(=O)N(C1CCC(=O)NC1=O)C2=O (stereo not given) [Pomalidomide] | 0.981 | 0.995 | 0.992 | 1.04 | 1.01 | 0.983 | 1.01 | 0.968 | 0.96
4 | CN[C@@H](C)C(=O)N[C@H](C(=O)N1CCC[C@H]1c1nc(C(=O)c2ccc(F)cc2)cs1)C1CCCCC1 | 0.99 | 0.973 | 0.977 | 0.975 | 0.99 | 1 | 0.969 | 1.02 | 1.03
5 | COCC[n+]1c2c(n(Cc3cnccn3)c1C)C(=O)c1ccccc1C2=O [Sepantronium Bromide] | 0.95 | 0.938 | 0.957 | 1.02 | 1.83 | 2.14 (active) | 1.35 | 2.26 (active) | 2.48 (active)
